# Experimental data reported in PubChem BioAssay (NCI).
# About 79,000 compounds went through this panel and 15% of them were active in at least one assay; those are over-represented in the sample as a whole. A number with no mark means an inactive call. Active and inactive are the calls of the source. Rule as the data show it: active = growth inhibition above about 70%; inactive = the rest.
# Tests used:
# [1] = NCI Yeast Anticancer Drug Screen. Data for the rad50 strain (AID 155);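 also: 0% = growth of vehicle-only cultures of the same strain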; settings: S. cerevisiae rad50 strain growth inhibition; at 50.0 µM; hits give high values
# Method in brief: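 Inhibition values express reduced yeast growth in compound-treated cultures relative to vehicle-treated controls.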
# [2] = NCI Yeast Anticancer Drug Screen. Data for the mec2-1 strain (AID 157); settings: S. cerevisiae mec2-1 strain, at 50.0 µM, hits give high values
# Method in brief: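 Test agents were screened against the mec2-1 yeast strain, with defined DNA repair or cell cycle alteration. Growth was scored as inhibition against vehicle-only controls.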
# [3] = NCI Yeast Anticancer Drug Screen. Data for the sgs1 mgt1 strain (AID 161);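 also: 0% = growth of cultures given vehicle only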; settings: S. cerevisiae sgs1 mgt1 strain, at 50.0 µM, hits give high values
# Method in brief: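 Inhibition of yeast growth, normalised to vehicle-treated controls, is reported for a strain bearing genetic alterations in DNA damage repair.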
# [4] = NCI Yeast Anticancer Drug Screen. Data for the cln2 rad14 strain (AID 165);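 also: 0% = growth equal to vehicle treated cultures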; settings: S. cerevisiae cln2 rad14 strain, at 50.0 µM, hits give high values
# Method in brief: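 Growth of compound-exposed yeast (cln2 rad14 genotype) measured and expressed as inhibition relative to vehicle.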
# [5] = NCI Yeast Anticancer Drug Screen. Data for the bub3 strain (AID 167); settings: S. cerevisiae bub3 mutant strain, at 50.0 µM, hits give high values
# Method in brief: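 Steps: expose the mutant yeast strain to compound; grow alongside vehicle-treated cultures; measure growth; express inhibition against the vehicle cultures.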
# [6] = NCI Yeast Anticancer Drug Screen. Data for the mlh1 rad18 strain (AID 175); settings: S. cerevisiae mlh1 rad18 strain growth inhibition; at 50.0 µM; hits give high values
# Method in brief: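 In this whole-cell yeast screen, a strain with altered DNA damage repair is challenged with compound, and its growth is measured against matched vehicle-treated controls.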
Structure (SMILES),growth inhibition [1],growth inhibition [2],growth inhibition [3],growth inhibition [4],growth inhibition [5],growth inhibition [6]
O=C(Nc1cccc(Cl)c1)Sc1c(Cl)c(Cl)c(Cl)c(Cl)c1Cl,24.4%,17.3%,26.4%,29.2%,7.3%,34.8%
O=C(NC1CC1)C1CC1,-20.2%,-12.8%,-1.45%,-17.4%,1.7%,-1.35%
Nc1ccc(NC(=O)Nc2ccc(N)cc2)cc1,24.5%,4.3%,16.8%,9.15%,10.8%,20.4%
Nc1[nH]n(-c2ccccc2)c(=O)c1C1c2ccccc2Sc2ccccc21,8.7%,11.2%,16.4%,-66.6%,15.2%,16.2%
Nc1ccc(C(=O)NN2C(=O)C(Cl)C2c2ccccc2)cc1 (stereo unspecified),-30.2%,-31.8%,-62.5%,-1.8%,-30.4%,-38.2%
CNC(=O)C(C)NC(=O)C(Cc1ccccc1)NC(=O)OC(C)(C)C (stereo unspecified),-10.2%,-57.7%,-16.2%,-28.8%,-19.2%,1.05%
O=c1[nH]c(Nc2ccccc2)nc2c1ncn2CC(O)CSCCO (stereo unspecified),16.1%,13.2%,26.7%,8.45%,10.4%,-27.4%
NNC(=O)C(=O)N/N=C1\CCCC1C(=O)CCC(=O)Nc1cccc(Cl)c1 (stereo unspecified),-35.5%,-33.4%,-32.3%,-1.65%,-24.1%,-30.9%
COC(=O)C(Cc1c[nH]c2ccccc12)NP(=O)(O)OCC1OC(n2cc(F)c(=O)[nH]c2=O)CC1O (stereo unspecified),-31.4%,-17.1%,-38.5%,-9.2%,-24.7%,-16.1%
COC1=CC(=O)O/C1=C(\OC)C1OC1c1ccccc1 (stereo unspecified),-4%,-7.25%,2.9%,-1.35%,-6.5%,-24.9%
Cc1nc2ccccc2c(=O)n1NC(=O)c1ccccn1,-6.6%,-10%,-11.6%,-1.05%,-5.55%,-8.25%
CC(=O)Oc1nnc(OC(C)=O)c2cc(N)ccc12,-13.3%,-18.3%,4.45%,-1.2%,9.9%,0.75%
Nc1cccc2ccc(S(=O)(=O)O)cc12,-3.05%,-9%,-24.4%,-13.8%,-9.9%,8.85%
N#CC1=CCc2ccccc2N1C(=O)Oc1ccccc1,58.5%,12.7%,50%,19.4%,64.6%,47.2%
CCCCNC(N)=O,-21.1%,-36.1%,-21.9%,-37.9%,-2.2%,-9.25%
O=C(Cc1ccccc1)N/N=C(/c1nc2ccc([N+](=O)[O-])cc2[nH]c1=O)C(O)c1ccco1 (stereo unspecified),-0.95%,-9.75%,-4.85%,-79.2%,-6.25%,-2.8%
NCCCCC(N)C(=O)O.[Cu+2] (stereo unspecified),-13.6%,3.95%,-4.9%,-6%,-11.8%,-22.8%
CCOc1cc(C(=O)O)cc(OCC)n1,-0.1%,-9.45%,9.2%,-29.4%,8.95%,3.05%
c1ccc(-c2sc(-c3ccccc3)c3c2C2CCC3C2)cc1,-12.4%,6.05%,14%,29%,40.6%,-0.05%
COc1ccc(NC(=O)N(C)Cc2ccccc2Cl)cc1,-0.35%,-10.8%,1.9%,-12.6%,11.2%,0.4%
Cc1ccc(S(=O)(=O)NN=C2CCCCC2)cc1,-3.45%,-11.4%,-1.3%,-19.4%,-14.5%,-11.8%

Structure (SMILES),growth inhibition [1],growth inhibition [2],growth inhibition [3],growth inhibition [4],growth inhibition [5],growth inhibition [6]
O=C(Cc1ccccc1)c1ccc(OCC(O)CN2CCN(c3ccccc3)CC2)cc1 (stereo unspecified),97.7% (active),98.1% (active),99.3% (active),93.4% (active),84.1% (active),96.3% (active)
CC(=O)Oc1ccc(O)c(C(=O)O)c1,1.8%,-7.15%,-4.95%,-1.35%,0.2%,17.3%
Cc1cccc(NC(=O)C(C)C)c1,24.3%,19.4%,11.8%,-2.35%,-43.9%,-33%
COc1ccc(/C=N/CCl)cc1,-1.55%,2%,7.05%,-49.3%,-22.1%,-1.2%
CC[C@H](/C=C/[C@@H](C)[C@H]1CC[C@H]2[C@@H]3CC[C@@H]4CC(=O)CC[C@]4(C)[C@H]3CC[C@]12C)C(C)C,29.9%,-13.8%,9.6%,1.15%,35.5%,34%
CN(C)Cc1[nH]c(=O)[nH]c(=O)c1O,-9.05%,-8.75%,-11.9%,-38.8%,-21.5%,-45.3%
C/C(=C/CCl)[N+](=O)[O-],36.4%,-10.4%,-4.95%,-7.35%,-8.95%,14.1%
CN(C)Cc1cccc(-c2ccccc2)c1O,21.8%,-4.9%,12%,-15.8%,5.3%,17.2%
CCOc1ccccc1NC(=O)CC(C(=O)OC)C(=O)C(=O)OC (stereo unspecified),-10%,5.75%,-24.1%,20%,-8.9%,-9.75%
CC(C)(O)CCC(O)C(C)(O)C1CCC2(O)C3=CC(=O)C4(O)CC(O)C(O)CC4(C)C3CCC12C (stereo unspecified) (tested in a mixture with another compound),-5.3%,-17.9%,6.15%,-12.2%,-17.4%,-47.7%
CC1CN(C(=O)OCC23COC4(C)CCC(C)(OC2)N34)CC(C)O1 (stereo unspecified),2.6%,-18%,6.9%,13.4%,-0.7%,5.75%
CC(=O)OCC1OC(n2cnc3c(N)ncnc32)CC1OC(C)=O (stereo unspecified),-1.7%,-1.75%,-1.25%,-47.5%,15.5%,-18.6%
CC(C)NP(=O)(OC1CC(C)(C)N(O)C(C)(C)C1)OC1CC(C)(C)N(O)C(C)(C)C1,26.1%,18.6%,13.4%,-16.3%,2%,5.65%
CCCC1=C(CC)C(C(=O)Nc2c(C)cccc2C)=NC(S)N1 (stereo unspecified),-11.8%,-15.6%,0.65%,14.5%,1.15%,-19.1%
NNC(=O)C(=O)N/N=C(/CC1(O)C(=O)Nc2ccccc21)c1ccc(Cl)cc1Cl (stereo unspecified),-0.9%,4%,-15.9%,-53.4%,0.75%,-1.95%
O=C(Nc1ccccc1)N1CCC[C@@H]2CCCC[C@@H]21,3.2%,-0.15%,0.7%,-82.4%,-6.8%,-4.45%
CN1CCN(Cc2oc(CO)cc(=O)c2O)CC1,-3.8%,-22.9%,5.2%,12.2%,16.8%,-7.65%
O=C1CSC=NN1c1ccccc1,-12.8%,-6.75%,-14.9%,-9.75%,5.75%,3.9%
CN1CCCCC1CCN1CCCCC1 (stereo unspecified),-38.9%,-10.2%,-7.8%,-39.5%,-17.9%,1.3%
COc1cccc(CCC(=O)O)c1,-11.7%,-9.75%,-21.6%,31%,-1.45%,2.7%
